Assay outcomes as filed in PubChem.
Beta apoptosis = blocks beta cell apoptosis; INS-1E cytokine-induced death, ATP luminescence, 48 h; percent of positive-control rescue, neutral wells zero; protection from apoptosis, % (no concentration beside the values); hit rate 0.8% among 300,000; AID 435005;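 active means Every replicate reaches about 75%, or at least half do and their mean reaches it too, limit read from the data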;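 further: 0% = cytokine-treated negative control wells and 100% = positive control rescue; higher means more ATP so stronger rescue from cytokine killing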
MPTP inh = inhibitors of mitochondrial permeability transition pore | isolated mouse mitochondria, Ca2+ swelling absorbance, 30 min | inhibition, % at 10 µM | hit rate 1.4% among 360,000 | AID 602449;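 active means inhibition of 50% or more, scaled per plate between neutral and stimulator controls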;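 further: 0% = DMSO wells given calcium and 100% = 1 mM EGTA wells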
CSC inhib = cancer stem cell inhibition; inhibition, % at 7.5 µM; AID 2717; hit rate 1.1% among 300,000; cancer stem cell-like cells viability, luminescence; in the data active means inhibition above about 75%; tested in HMLE shEcad cells
Gli-Sufu block = Gli-Sufu pathway antagonism; Sufu-KO-LIGHT fibroblasts, Gli luciferase reporter luminescence; inhibition, % at 5 µM; hit rate 0.74% among 340,000; AID 588413;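 active means inhibition above about 55%, limit read from the data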;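 further: 0% = DMSO-treated cells and 100% = wells with medium but no cells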
NR3A LBD binder = NR3A (human) ligand-binding domain modulation; NR3A LBD differential scanning fluorimetry, Tm shift; 0% = protein alone, 100% = glycine-bound protein; Tm shift relative to glycine control, % at 25 µM; hit rate 2.5% among 340,000;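 active means melting temperature shift of at least 10% of the positive control shift, at one fixed dose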
Mdm2 MdmX PPI = inhibitors of human Mdm2/MdmX interaction. O15151+Q00987. AID 485346. hit rate 3% among 330,000. inhibition, % at 8 µM. SaOS-2 split-luciferase Mdm2/MdmX complementation, luminescence;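 active means inhibition of at least 50% at 8 µM in the primary screen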
Target sequence (O15151 whole entry, looked up): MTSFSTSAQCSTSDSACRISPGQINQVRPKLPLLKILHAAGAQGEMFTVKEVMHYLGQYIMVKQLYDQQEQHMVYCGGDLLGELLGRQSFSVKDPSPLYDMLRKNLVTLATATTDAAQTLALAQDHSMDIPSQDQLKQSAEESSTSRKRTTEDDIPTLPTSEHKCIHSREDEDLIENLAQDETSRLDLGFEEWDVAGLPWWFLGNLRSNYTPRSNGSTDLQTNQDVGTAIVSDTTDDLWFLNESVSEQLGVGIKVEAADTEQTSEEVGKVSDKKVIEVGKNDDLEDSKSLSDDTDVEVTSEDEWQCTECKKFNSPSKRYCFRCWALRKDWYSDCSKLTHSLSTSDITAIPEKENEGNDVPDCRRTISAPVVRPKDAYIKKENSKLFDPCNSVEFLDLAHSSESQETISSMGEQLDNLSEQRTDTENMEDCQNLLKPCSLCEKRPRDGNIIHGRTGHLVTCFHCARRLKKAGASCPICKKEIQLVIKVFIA
Target sequence (Q00987 whole entry, looked up): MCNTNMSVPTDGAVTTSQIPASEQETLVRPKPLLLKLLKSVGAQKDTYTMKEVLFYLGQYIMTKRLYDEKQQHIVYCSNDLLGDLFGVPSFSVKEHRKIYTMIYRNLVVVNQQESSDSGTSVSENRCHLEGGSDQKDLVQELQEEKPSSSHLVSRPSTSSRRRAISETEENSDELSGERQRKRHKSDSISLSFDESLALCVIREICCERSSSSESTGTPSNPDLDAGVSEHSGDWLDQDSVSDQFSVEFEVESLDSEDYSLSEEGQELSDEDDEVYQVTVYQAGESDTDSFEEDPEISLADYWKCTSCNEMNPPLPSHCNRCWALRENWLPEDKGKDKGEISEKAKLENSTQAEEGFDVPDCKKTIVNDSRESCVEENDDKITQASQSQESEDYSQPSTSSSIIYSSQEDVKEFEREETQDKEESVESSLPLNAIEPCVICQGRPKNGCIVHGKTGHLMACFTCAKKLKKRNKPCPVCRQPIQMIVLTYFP
* hit, by the source's call; . = no result shown. Compounds with a hit are over-represented: about 6.6% of the library has one in this group of screens.

SMILES	Beta apoptosis	MPTP inh	CSC inhib	Gli-Sufu block	NR3A LBD binder	Mdm2 MdmX PPI
CCOc1ccc(Br)cc1S(=O)(=O)Nc1ccc(C(=O)Nc2ccccc2OC)cc1	9.4	-0.5	15.2	1.4	15.8*	-1.7
CC1c2cc3c(cc2CCN1CC(=O)Nc1ccccc1)OCCCO3 (stereo unspecified)	1.7	1.2	-9.4	39.6	-0.5	-4.4
COc1ccc(C[C@@H]2CN3C(=NC[C@@H]3C)N2CCNC(=O)c2ccc(C)c(Br)c2)cc1	4.6	18.8	2.5	28.3	0.5	0.7
NNC(=O)c1cc(-c2ccc(N)cc2)nc2ccc(Br)cc12	-3.2	-0.3	13.3	0.8	18.1*	0.4
Cc1ccc(SCc2c(C(=O)N/N=C/c3ccoc3)nnn2-c2nonc2N)cc1	-5.3	-0.8	-1.7	-4.2	12.2*	-2.0
CCCCNC(=O)C1c2ccccc2OCC(=O)N1C1CC1 (stereo unspecified)	.	-0.1	.	.	.	.
COc1cccc(NC(=O)Nc2nnc(CC(=O)Nc3ccccc3)s2)c1	-12.2	2.5	-16.6	4.0	23.2*	44.7
Cc1ccc2[nH]cc(CCNS(=O)(=O)c3ccc(F)cc3)c2c1	.	7.4	.	-34.8	-7.9	-2.0
O=c1c2c3c(sc2n(CCN2CCCCC2)c(=O)n1Cc1ccco1)CCCCC3	93.4*	-0.8	-2.7	8.1	-0.2	-2.0
C/C(=N\OC(=O)Nc1ccc(Cl)cc1)c1ccc(F)c(F)c1	-4.7	1.2	10.9	-4.8	36.1*	14.7
CCc1ccc(NC(=O)C(C)OC(=O)c2ccc(NS(=O)(=O)c3ccc(C)c([N+](=O)[O-])c3)cc2)cc1 (stereo unspecified)	-1.6	15.7	39.7	1.5	12.6*	-8.9
COc1ccc2o/c(=N\O)c(C(=O)Nc3ccccc3OC)cc2c1	7.5	0.5	-5.5	9.7	-14.1	38.6
O=C(c1ccco1)c1nnn(Cc2ccccc2)c1-c1ccccc1	4.5	0.1	78.0*	0.3	-1.5	12.3
COc1cccc2cc(-c3nnc(SCC(=O)Nc4ccc(NC(C)=O)cc4)n3C)oc12	-3.3	-1.0	.	24.6	-7.6	11.3
O=C(c1[nH]c(C(F)(F)F)nc1-c1ccccc1)N1CCC(C(O)(c2ccccc2)c2ccccc2)CC1	.	-0.2	.	.	.	.
O=C(COc1ccc(/C=N/NC(=O)c2ccccc2O)cc1)Nc1ccc([N+](=O)[O-])cc1	-5.7	6.0	1.1	-1.1	37.4*	-2.5
O=S1(=O)N[C@@H](Cc2ccccc2)COc2cc(N3CCC[C@H]3CO)ccc21	.	1.5	.	.	.	.
C=CCN1CCOc2ccc(C)cc2S1(=O)=O	.	-0.9	.	-9.6	10.1*	.
Cc1cc(N)n2ncc(-c3ccc(F)cc3)c2n1	0.5	2.3	-12.4	-89.5	-2.4	-40.4
Cc1ccc2nc(-c3cccc(N)c3)oc2c1	.	-0.1	.	-104.9	0.5	-70.7
COC(=O)c1ccc(-n2nnnc2SCC(=O)N2CCCCC2)cc1	-3.7	3.2	.	7.9	37.4*	-9.1
CCCCc1oc2ccccc2c1C(=O)c1cc(I)c(OCCN(CC)CC)c(I)c1	4.0	.	89.3*	-0.1	0.0	41.8
O=C(Nc1ccc(-c2noc(-c3cccs3)n2)cc1)c1cccnc1	98.8*	-2.7	15.7	-73.9	28.2*	-72.7
Oc1ccc(C(=S)N2CCN(c3cccc(Cl)c3)CC2)cc1	1.7	-1.3	-13.6	4.8	3.6	11.3
COc1cc(NC(=O)c2cccs2)cc(OC)c1	1.6	2.4	-5.2	3.1	5.7	12.8
O=C(NCc1ccco1)Nc1cccc([N+](=O)[O-])c1	.	1.1	.	24.9	18.7*	12.6
Cc1ccc(SCc2c(C(=O)N/N=C/c3ccccc3)nnn2-c2nonc2N)cc1	0.3	5.0	-7.3	0.1	32.6*	17.5
O=C(CSc1ccc(-c2nc3ccccc3[nH]2)cn1)Nc1ccc(S(=O)(=O)N2CCCC2)cc1	10.0	-3.6	5.2	1.1	28.5*	-7.2
C=CCNC(=O)C1CCN(S(=O)(=O)c2ccc3ccccc3c2)CC1	-8.8	0.1	10.8	4.5	-0.6	-7.0
CCOC(=O)[C@]12CCC=C1N(Cc1cccc3ccccc13)C(=O)[C@H](CC(=O)NCc1ccc(C)o1)C2	.	-4.1	.	.	.	.
